Screening results as filed in PubChem.
Abs 340nm = absorbance at 340 nm | fold change at 10 µM | 65,000 tested, under 10 active | compound absorbance at 340 nm, fold over control;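 active means at 10 µM dose, initial 340 nm absorbance at least 2 fold that of control wells; inactive means change under 2 fold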;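 further: initial absorbance extrapolated from kinetic A340 decline of NADH oxidation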
MK inhibit = S. pneumoniae mevalonate kinase inhibition. purified MK, PK/LDH-coupled NADH absorbance 340 nm. inhibition, % at 10 µM. 65,000 compounds, 0.48% hits;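 active means ranked among the strongest by inhibition in the single 10 µM screen, a fixed top-ranked set picked for dose follow-up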
PMK inhibit = S. pneumoniae PMK inhibition | purified PMK, PK/LDH-coupled NADH absorbance 340 nm | inhibition, % at 10 µM | 65,000 compounds, 0.49% hits;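 active means top-ranked compounds by inhibition in the single 10 µM screen, taking a fixed number of the strongest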;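 further: 0% = full reaction with DMSO carrier and 100% = background rate without enzyme reaction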
Spn DPM-DC inh = S. pneumoniae DPM-DC inhibition; calls only at 10 µM; 65,000 compounds, 0.49% hits; purified DPM-DC, PK/LDH coupled NADH fluorescence; AID 556;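 active means the 320 compounds with the highest percent inhibition in the single-dose primary screen, excluding strongly autofluorescent ones, cut at about 32% in these data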;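 further: kinetic rate of NADH fluorescence loss reporting ADP formed by the decarboxylase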
Autofluor 339 = intrinsic fluorescence of library compounds, ex339/em460 – biochemical, MLSMR library, data from DPM-DC assay, artefact control, profiling panel; compound autofluorescence, ex339/em460 nm, NADH buffer; active compounds read high; 1 = no-compound wells, NADH background; fluorescence fold increase at 10 µM; 65,000 compounds, 5.5% hits;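 active means at 10 µM, mean starting fluorescence two-fold or more over control wells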;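 further: signal is the first read of a kinetic run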
NADH enzymes = blocks coupling enzymes of NAD/NADH assays; coupled PK/LDH NADH assays, four targets; IC50, µM (highest dose often 10 µM), for the others: at the highest dose inhibition; 65,000 compounds, 0.02% hits; AID 774;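 active means single-dose screening hits from any of four coupled enzyme assays that gave an IC50 when retested across doses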;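 further: the DPM-DC format reads NADH fluorescence rather than 340 nm absorbance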
* = called active by the depositor; i = inactive; nt = not tested or not shown; + = active, no number; [ ] = remark or other dose. A selection: hits, their analogues and other compounds. The true share with any hit is near 6.3%.

SMILES | Abs 340nm | MK inhibit | PMK inhibit | Spn DPM-DC inh | Autofluor 339 | NADH enzymes
COc1cc(C2C(C(=O)N3CCOCC3)=C(C)NC3=C2C(=O)CCC3)ccc1OC(C)=O (stereo not given) | 1.1 | 3.0 | 16.0 | nt | 3.69* | 10.0%
NC(=O)CSc1nnc(Cn2c(=O)sc3ccccc32)n1-c1ccccc1 | 1.05 | 0.0 | 2.0 | i | 1.08 | 1.0%
Cc1ccc(CN2CCN(CC(=O)NCc3ccc(Cl)cc3)C2=O)cc1 | 1.06 | 11.0 | 5.0 | i | 1.11 | 5.0%
COc1ccc(-c2nc3c(=O)n(C)c(=O)[nH]c3n2CCc2ccccc2)cc1 | 1.04 | 7.0 | 2.0 | nt | 3.85* | 5.0%
Cc1cc2oc(=O)cc(C)c2c(=O)o1 | 1.04 | 0.0 | 9.0 | i | 1.22 | 10.0%
Cn1cnc2c(sc3nc(N4CCOCC4)c4c(c32)CC(C)(C)OC4)c1=O | 1.1 | 11.0 | 10.0 | nt | 1.99 | 11.0%
CC(C)C(=O)Nc1ccc(N2CCN(S(C)(=O)=O)CC2)cc1 | 1.02 | 3.0 | 10.0 | i | 1.09 | 4.0%
Cc1ccc2c(c1)NC(=O)C(CC(=O)NCCCN1CCN(c3cc(C)ccc3C)CC1)O2 (stereo not given) | 1.03 | 6.0 | 0.0 | i | 1.11 | 2.0%
Nc1cccc(-c2nc3ccc(N)cc3s2)c1 | 1.13 | 11.0 | 11.0 | nt | 3.87* | 11.0%
O=C(COC(=O)c1cc(-c2ccco2)nc2ccccc12)NCc1ccc2c(c1)OCO2 | 1.04 | 9.0 | 0.0 | nt | 2.08* | 2.0%
CCCn1c(SCC#N)nc2c(c1=O)C1(CCCC1)Cc1ccccc1-2 | 1.06 | 0.0 | 9.0 | i | 1.04 | 3.0%
CCCn1c(CCC(=O)O)ccc1-c1ccc(F)cc1 | 1.07 | 9.0 | 6.0 | i | 2.01* | 8.0%
CCN(CC)CCOc1cc2c(nn1)Oc1ccccc1N2C | 1.11 | 9.0 | 13.0 | nt | 3.81* | 11.0%
O=c1[nH]c2cc3c(cc2cc1CN(CCCO)Cc1nnnn1Cc1ccc(F)cc1)OCO3 | 1.18 | 7.0 | 9.0 | + | 3.14* | 17.0%
c1coc(C2Nc3cccc4cccc(c34)N2)c1 | 1.08 | 12.0 | 12.0 | nt | 3.83* | 12.0%
Cc1ccc(N2CC(C(=O)OCc3ccccc3)CC2=O)cc1 (stereo not given) | 1 | 6.0 | 0.0 | i | 1.14 | 2.0%
COc1ccc(C2C3=C(CCCC3=O)Nc3nc4ccccc4n32)c(OC)c1OC (stereo not given) | 1.08 | 0.0 | 8.0 | nt | 5.08* | 4.0%
COc1ccc(Cn2c(=O)[nH]c3cc(C(=O)NCCCN4CCCC4=O)ccc3c2=O)cc1 | 1.03 | 8.0 | 13.0 | i | 1.2 | 7.0%
CCn1c(=N)c(C(=O)NC)cc2c(=O)n3cccc(C)c3nc21 | 1.03 | 4.0 | 14.0 | nt | 3.86* | 9.0%
Nc1c(C(=O)NCCN2CCOCC2)c2nc3ccccc3nc2n1-c1cccc(F)c1 | 1.08 | 11.0 | 6.0 | nt | 5.13* | 9.0%
COCCNC(=O)c1c(N)n(/N=C/c2cccs2)c2nc3ccccc3nc12 | 1.11 | 0.0 | 0.0 | nt | 2.48* | 2.0%
COC(=O)C1=C(C)OC(N)=C(C#N)C1c1cc(OC)c(OCC(N)=O)cc1Cl (stereo not given) | 1.03 | 48.0* | 37.0* | + | 1.31 | 41.0%
O=C(C1CCN(c2ccc(N3CCOCC3)nn2)CC1)N1CCc2ccccc2C1 | 1.04 | 2.0 | 15.0 | nt | 4.7* | 9.0%
CC(C)N1C(=O)C2C(c3ccccc3O)NC(C)(C(=O)O)C2C1=O (stereo not given) | 0.99 | 9.0 | 11.0 | i | 1.14 | 7.0%
CCOc1ccc(CN2CCN(S(=O)(=O)c3ccc(NC(C)=O)cc3)CC2)cc1OC | 1.01 | 63.0* | 12.0 | i | 1.06 | 25.0%
SMILES | Abs 340nm | MK inhibit | PMK inhibit | Spn DPM-DC inh | Autofluor 339 | NADH enzymes
OCCN(Cc1ccccc1)Cc1ccc(F)c(F)c1 | 1.07 | 35.0 | 5.0 | i | 1.06 | 15.0%
COc1cc(CNc2ccc(N3CCOCC3)c(C(=O)O)c2)ccc1OCC(N)=O | 0.99 | 6.0 | 2.0 | + | 2.32* | 7.0%
CCC1=NC(c2ccccc2Cl)N(O)C1(C)C (stereo not given) | 1.03 | 3.0 | 0.0 | i | 1.01 | 1.0%
N#Cc1nc(-c2ccco2)oc1N1CCN(c2cccc(Cl)c2)CC1 | 1.02 | 12.0 | 11.0 | i | 1.2 | 6.0%
CCn1nc(-c2ccccc2)c2nc3ccccc3nc21 | 1.05 | 5.0 | 13.0 | i | 2.38* | 12.0%
CCSc1nnc(NC(=O)CSc2nc3c(c(=O)n2CC)SC(C)C3)s1 (stereo not given) | 1.04 | 0.0 | 15.0 | i | 1.07 | 5.0%
COc1ccc(C(=O)NCC(c2ccc(F)cc2)N2CCOCC2)cc1S(=O)(=O)N1CCCC1 (stereo not given) | 0.98 | 4.0 | 12.0 | i | 1.06 | 5.0%
CCOC(=O)c1c(NC(=O)c2noc3c2CCCC3)sc2c1CCCC2 | 1 | 8.0 | 10.0 | i | 1.2 | 11.0%
C/C(N)=C(/C#N)C(=O)CSc1nnnn1-c1ccc(C)cc1C | 1 | 4.0 | 7.0 | i | 1.06 | 4.0%
COc1ccccc1Oc1c(C)oc2c(CN3CCN(CCO)CC3)c(O)ccc2c1=O | 1.13 | 0.0 | 7.0 | nt | 3.95* | 4.0%
COc1ccc(Cc2noc(-c3ccc(C)cc3)n2)cc1 | 1.05 | 0.0 | 0.0 | i | 1.06 | 1.0%
CC(Oc1ccc(Cl)cc1Cl)C(=O)NCc1ccncc1 (stereo not given) | 1.03 | 12.0 | 0.0 | i | 1.08 | 4.0%
CC(C)Cc1cc(-c2ccco2)c(C#N)c(N)n1 | 1.11 | 7.0 | 10.0 | nt | 2.2* | 9.0%
CCN1C2=C(C(=O)CCC2)C(c2ccc(O)c(Br)c2)C2=C1CCCC2=O | 1.05 | 6.0 | 4.0 | nt | 2.07* | 5.0%
O=C(O)CCC(=O)Nc1ccc(Br)cn1 | 1.01 | 9.0 | 8.0 | i | 1.17 | 8.0%
COc1cc2c(C#N)c(N3CCN(c4ccccc4OC)CC3)nc(N)c2c(N)n1 | 1.01 | 12.0 | 0.0 | +[fluoresces] | 2.38* | 3.0%
CCCCn1ccc(=O)c2c(C(F)(F)F)nccc21 | 1.11 | 12.0 | 0.0 | i | 1.1 | 4.0%
O=C(CCS(=O)(=O)c1cccc2nsnc12)N1CC(=O)N(CCc2ccccc2)C(=O)C1 | 1.06 | 7.0 | 7.0 | i | 1.09 | 9.0%
CCCC(=O)Nc1ccc2oc(-c3cccnc3)nc2c1 | 1.02 | 0.0 | 20.0 | nt | 2.8* | 3.0%
CCOc1cc(NC(=O)c2cnccn2)c(OCC)cc1NC(=O)c1ccc(OC)cc1 | 1.09 | 0.0 | 18.0 | i | 1.02 | 6.0%
CCNc1nc(NC(C)C)nc(Oc2ccc(OCCOc3ccc(C)cc3)nn2)n1 | 1.05 | 0.0 | 0.0 | i | 1.1 | 0.0%
CCOC(=O)COc1ccc2cc(C(=O)OCC)c(=O)oc2c1 | 1.12 | 4.0 | 5.0 | nt | 2.34* | 5.0%
